# Assay outcomes: PubChem, Sanford-Burnham Center for Chemical Genomics
# Most compounds without a hit are left out; they make up all but 28% or so of the library.
# CYP2C19 inh: human CYP2C19 inhibition. hit rate 21% among 96,000. CYP2C19 Supersomes, luciferin-H EGE luminescence, 30 min. P33261. inhibition, % at 5 µM;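 active = CYP2C19 inhibition above a set limit at 5 µM in the primary screen, cut at about 50% in these data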;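 also: plate controls were negative control wells for no effect and 2.5 mM tranylcypromine positive control for full effect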
# CYP2C19 act: increases human CYP2C19 enzyme activity | P33261 | recombinant CYP2C19, luciferin-H EGE luminescence; hits give high values; 0 = fully inhibited enzyme, 1 = untreated enzyme | activation factor at 5 µM | 96,000 tested, under 10 active | AID 1025;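 active = activation factor of at least 2 at 5 µM in the primary screen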;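 also: 0 = wells with 2.5 mM tranylcypromine and 1 = vehicle-only wells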
# CYP2C9 act: CYP2C9 (human) activation | P11712 | recombinant CYP2C9, luciferin-H conversion, luminescence; hits give high values; factor 1 = untreated enzyme, 0 = blocked | activation factor at 5 µM | hit rate 1.4% among 96,000 | AID 1024;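 active = activation factor of 2 or more for CYP2C9 at a 5 µM dose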;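 also: 0 = sulfaphenazole-blocked wells and 1 = vehicle-only wells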
# CYP2C9 inh: inhibitors of human CYP2C9 | CYP2C9 Supersomes, luciferin-H conversion, luminescence | inhibition, % at 5 µM | hit rate 20% among 96,000 | AID 777;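 active = blocking of liver enzyme CYP2C9 beyond about 50% at 5 µM, limit read from the data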
# CD11b adhes enh: increases human CD11b/CD18 adhesion to fibrinogen | P05107+P11215 | K562 CD11b/CD18 adhesion to fibrinogen, ATPlite luminescence | activation, % at 10 µM | hit rate 0.07% among 93,000 | AID 1499;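 active = 10 µM primary screen giving 50% or more activity, confirmed by 40% or more on retest at that dose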
# Target sequence (P05107 whole entry, looked up, other chains not shown): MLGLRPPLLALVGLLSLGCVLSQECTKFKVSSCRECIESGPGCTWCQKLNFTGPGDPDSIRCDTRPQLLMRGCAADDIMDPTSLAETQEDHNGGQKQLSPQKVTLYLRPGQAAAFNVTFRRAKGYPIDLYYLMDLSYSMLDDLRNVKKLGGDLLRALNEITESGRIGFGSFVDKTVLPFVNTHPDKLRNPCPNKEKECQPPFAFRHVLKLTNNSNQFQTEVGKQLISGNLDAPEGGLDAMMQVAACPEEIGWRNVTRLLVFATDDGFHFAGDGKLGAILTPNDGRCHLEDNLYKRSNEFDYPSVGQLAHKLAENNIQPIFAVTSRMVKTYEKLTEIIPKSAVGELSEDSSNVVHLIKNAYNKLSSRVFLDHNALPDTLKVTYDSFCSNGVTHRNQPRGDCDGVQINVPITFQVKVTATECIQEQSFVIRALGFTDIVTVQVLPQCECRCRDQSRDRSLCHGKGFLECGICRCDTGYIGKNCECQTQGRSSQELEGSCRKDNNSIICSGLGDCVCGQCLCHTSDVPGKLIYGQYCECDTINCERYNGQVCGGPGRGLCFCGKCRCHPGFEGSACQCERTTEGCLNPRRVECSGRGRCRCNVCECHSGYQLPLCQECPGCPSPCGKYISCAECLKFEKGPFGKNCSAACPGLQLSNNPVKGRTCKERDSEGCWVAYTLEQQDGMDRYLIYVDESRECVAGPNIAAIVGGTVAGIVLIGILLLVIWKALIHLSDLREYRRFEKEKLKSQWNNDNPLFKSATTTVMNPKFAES
# Mac1 fbg inh: blocks human CD11b/CD18 adhesion to fibrinogen; P05107+P11215; K562 CD11b/CD18 adhesion to fibrinogen, ATPlite luminescence; Mn2+ added to activate the integrin; inhibition, % at 10 µM; hit rate 0.54% among 93,000; AID 1497;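 active = primary inhibition of 50% or more at 10 µM, then 40% or more on retest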
# Numbers without * were called inactive; / = no result given.
SMILES,CYP2C19 inh,CYP2C19 act,CYP2C9 act,CYP2C9 inh,CD11b adhes enh,Mac1 fbg inh
COCCCN(C(=O)c1ccco1)c1nc(-c2cc(OC)ccc2OC)cs1,50,0.5,0.2,76*,-7,-15
CCOC(=O)c1cc(NC(=O)N2CCCCC2)c(C)nc1C,11,0.9,1.1,-10,-4,-2
O=C(O)c1ccc(Cl)c(S(=O)(=O)NCC2CCCO2)c1 (configuration not stated),-7,1.1,1.1,-11,0,-13
Cc1ccc(Oc2ccc(S(=O)(=O)N3CCOCC3)cc2C(N)=O)c(-n2nc3ccccc3n2)c1,23,0.8,0.6,45,4,-12
O=C1c2ccccc2C(=O)N1CCc1nc(-c2ccncc2)no1,97*,0,0.3,72*,-2,5
CN(C)S(=O)(=O)c1cccc(CSc2cccc[n+]2[O-])c1,4,1,0.9,6,1,23
CC(C)COP(=O)(c1ccc(N(C)C)cc1)C(Nc1ccccc1)c1ccccc1 (configuration not stated),/,/,/,/,2,3
CCS(=O)(=O)N1CCCC(C(=O)NCCc2ccc(OC)c(OC)c2)C1 (configuration not stated),-12,1.1,1,2,-1,13
CC(C)(C)C1CCC(OC(=O)c2ccncc2)CC1 (configuration not stated),99*,0,0.1,94*,0,-13
CCOC(=O)C1CCCc2c1[nH]c1c(C(=O)O)cccc21 (configuration not stated),10,0.9,1,2,2,-3
Cc1onc(-c2c(Cl)cccc2Cl)c1C(=O)N/N=C(\N)COc1ccc(Cl)cc1,-2,1,0.1,86*,5,-2
CC1(C)C(=O)OC(c2ccco2)C(C)(C)C1=O (configuration not stated),34,0.7,1,-2,3,-3
COc1ccc(NC(=O)COC(=O)[C@@H]2CCCN2C(=O)c2cccs2)cc1,46,0.5,0.4,60*,-3,-6
CCOC(=O)c1c(C)n(C)c2c(C)cc(O)c(OC(=O)CC)c12,4,1,1,5,0,-6
COc1ccc(/C=C/C(=O)C2C(=O)C=C(C)OC2=O)cc1O (configuration not stated),/,/,/,/,0,-7
CC(=O)Nc1nc(COc2ccccc2)cs1,89*,0.1,0.4,59*,-1,-1
Cc1nn(Cc2ccccc2Cl)c(C)c1NC(=O)c1noc2c1CCCCC2,-2,1,0.5,54*,1,0
Cc1oc2c(c1C(=O)NC(Cc1c[nH]c3ccccc13)C(=O)O)CCCC2 (configuration not stated),43,0.6,0.2,80*,0,10
Cc1cc(NC(=O)CSc2nnc(-c3ccoc3C)o2)no1,4,1,0.8,16,3,4
CC(=O)Nc1ccc(C(=O)CSc2nnc(C)o2)cc1,2,1,1,3,-6,0
COc1ccc(CNC(=O)C2CC(c3ccccc3[N+](=O)[O-])=NO2)cc1 (configuration not stated),50*,0.5,1.1,-6,/,/
CCc1c(C)nc2ncnn2c1N1CCCC(C(=O)NCc2ccc3c(c2)OCO3)C1 (configuration not stated),29,0.7,0.3,70*,0,0
COc1ccc(NC(=O)c2csc(Cc3ccccc3)n2)cc1,50*,0.5,0.4,64*,-4,59
COc1ccccc1-n1cnc2cc(NCc3cccs3)ccc21,70*,0.3,1.7,-70,2,6
